Inconclusive results are not listed. Entries that show only a call come without a potency. A number with no mark means an inactive call. The source made the active and inactive calls. Calls follow the shape of the dose curve; as a rule, active = well fitted cell-killing curve with a large enough effect in the repeat runs; inconclusive = weak or mixed curves, or effect the other way; inactive = flat fitted curve, though single readings scatter.
Assay: cAMP Responsive Elements (CRE) small molecule agonists, cell-based qHTS assay: qHTS cell viability counter screen (AID 2060914); also: nearly all actives have a fitted effect of over 50% in size
How it was run: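 Cytotoxicity was measured as ATP luminescence (CellTiter-Glo, 30 min at room temperature) in the same wells as the CRE-bla FRET read-out. HEK293T CRE-bla cells had 3 h compound exposure at 37C/5% CO2.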

Compound | Potency | activity change, negative = cytotoxicity
CC12CC3CC(C)(C1)CC(N)(C3)C2 | inactive | 
CN1[C@@H]2CC[C@H]1CC(NC(=O)n1c(=O)[nH]c3ccccc31)C2 (stereo not given in full) | inactive | 
CCCCCCCCCCCCCCCCC | inactive | 
O=C(NCCN1CCOCC1)c1ccc(Cl)cc1 | inactive | 
CC(CCl)OC(C)CCl (stereo not given) | inactive | 
O=c1[nH]c(=O)c2ccccc2o1 | inactive | 
COc1cc(C(C)C)ccc1C |  | -11.5% [at 18.9 µM]
CCOC(=O)OC(C)OC(=O)[C@@H]1N2C(=O)[C@@H](NC(=O)[C@H](N)c3ccccc3)[C@H]2SC1(C)C (stereo not given in full) | inactive | 
CC(C)=CCNc1ncnc2c1ncn2[C@@H]1O[C@H](CO)[C@@H](O)[C@H]1O | inactive | 
O=CNNC=O | inactive | 

From PubChem BioAssay (Tox21)
